Screening data as filed in PubChem.
GPR151 ag: activates the human receptor GPR151 | Q8TDV0 | PathHunter beta-arrestin GPR151 cells, luminescence | activation, % at 11.2 µM | 650,000 tested, 1% active | AID 1508602; in the data active means activation above about 4.9%;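 further: 0% = median of compound wells and 100% = cells with positive control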
Target sequence (Q8TDV0 whole entry, looked up): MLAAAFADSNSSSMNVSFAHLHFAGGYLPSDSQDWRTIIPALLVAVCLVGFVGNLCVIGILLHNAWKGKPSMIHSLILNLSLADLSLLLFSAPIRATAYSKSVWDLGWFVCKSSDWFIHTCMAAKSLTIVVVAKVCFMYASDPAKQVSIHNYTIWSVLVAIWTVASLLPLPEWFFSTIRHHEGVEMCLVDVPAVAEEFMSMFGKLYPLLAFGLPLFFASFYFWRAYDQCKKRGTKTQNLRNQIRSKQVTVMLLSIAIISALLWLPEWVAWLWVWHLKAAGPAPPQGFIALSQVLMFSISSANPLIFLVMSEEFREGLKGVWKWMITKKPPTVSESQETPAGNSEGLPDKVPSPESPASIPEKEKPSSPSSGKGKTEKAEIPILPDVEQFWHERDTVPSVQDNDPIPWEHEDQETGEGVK
TEAD-YAP inh: TEAD-YAP interaction inhibition; HEK-TIYL cells, TEAD-Gal4/YAP UAS-luciferase luminescence; AID 1259422; inhibition, % at 9.12 µM; 640,000 tested, 1.4% active; in the data active means inhibition above about 32%;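 further: 0% = median of test compound wells and 100% = reference inhibitor wells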
FBW7 activator: human FBW7 E3 ligase activation, primary screen | Q969H0 | AlphaScreen FBW7–phospho-cyclin E peptide binding, activator screen | normalized activity (activation), % at 26.1 µM | 650,000 tested, 0.13% active; in the data active means normalized activity above about 1.9%;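 further: purified mutant Fbw7 with reduced substrate affinity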
MITF inh: human MITF inhibition, primary screen. O75030. AlphaScreen MITF homodimerization, bead proximity signal. inhibition, % at 2.6 µM. 650,000 tested, 0.91% active; in the data active means inhibition above about 50%;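 further: 0% = vehicle wells with protein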
* = called active by the depositor; ! = not confirmed by another sample. Most compounds without a hit are left out; they make up all but 3.5% or so of the library.

SMILES | GPR151 ag | TEAD-YAP inh | FBW7 activator | MITF inh
COc1ccc(-c2cc(-c3cc(OC)ccc3O)[nH]n2)cc1 | 0 | -46 | -1 | 12
O=C(c1ccc(-n2cccc2)cc1)N1CCN(Cc2csc(-c3ccccc3)n2)CC1 | 0 | 60* | -1 | 42
Cc1cc(/C=C(\C#N)C(=O)O)c(C)n1CC(C)C | 0 | 12 | 0 | 8
C/C(Cn1nc([N+](=O)[O-])cc1C)=N/NC(=O)c1cc(O)c(O)c(O)c1 | 0 | 8 | 0 | 56*
CSc1ccc(NC(=O)C2CC23CCN(Cc2coc4ccccc4c2=O)CC3)cc1 (centres undefined) | 0 | 3 | 0 | -18
OC1CCC(Nc2nccn3c(-c4ccsc4)cnc23)CC1 (centres undefined) | -1 | -9 | 2.1* | 13
CCOC(=O)c1c(C(F)(F)F)nc2n1CCN(C(=O)c1cn[nH]c1C)C2 | 0 | -7 | 0 | -8
CNC(=O)c1ncccc1Nc1cc(Nc2ccc3[nH]ncc3c2)ncc1C(F)(F)F | 1 | 9 | 0 | 3
Cc1ccc(-c2csc(NC(=O)c3ccc(S(=O)(=O)N4CCCc5ccccc54)cc3)n2)o1 | 1 | 11 | 0 | 18
c1ccc(-c2nc(NC3CC3)cc(-c3cccnc3)n2)nc1 | 1 | 44* | 0 | -152
O=C(Oc1ccc(OC(=O)c2ccccc2)cc1)c1ccccc1 | 0 | -4 | 0 | 0
C=CCn1c(SCC(=O)Nc2ccc(S(N)(=O)=O)cc2)nnc1-c1cccs1 | 0 | 7 | 0 | 1
Cc1nn(CC(=O)N2CCCC2)c(=O)c2cc3ccsc3n12 | 0 | 7 | 0 | 6
COc1ccc(-c2noc(CCC(=O)Nc3ccc(C)cc3)n2)cc1 | 2 | -12 | 0 | -2
CCOC(=O)N1CCN(C(=O)CCC2(Cc3ccco3)CCC(=O)N2)CC1 (centres undefined) | 1 | -1 | 0 | -13
NC(=NCc1ccccc1)c1cccc([N+](=O)[O-])c1 | 0 | 6 | 0 | -5
c1ccc(-c2nc(NC3CCCCC3)cc(-c3ccncc3)n2)nc1 | -1 | 36* | -1 | 1
NC(=S)N1N=CCC1(O)C(F)(F)F (centres undefined) | -1 | 53* | 0 | 36
COc1ccccc1NC1=C/C(=N/S(=O)(=O)c2cccs2)c2ccccc2C1=O | 0 | -12 | -1 | 54*
COc1cc(NS(=O)(=O)c2ccc(Nc3nc(-c4ccc(Br)cc4)cs3)cc2)nc(OC)n1 | 1 | 7 | 0 | 10
CC(C)(C)OC(=O)N1CCc2c(cnn2-c2cccc(C(=O)Nc3ccc(N4CCOCC4)cc3)c2)C1 | -1 | 1 | 4.1* | 12
CCOc1ccc(NC(=O)CSc2nc3ccccc3c(=O)n2NC(=O)c2ccc(OC)cc2)cc1 | 2 | 54* | 0 | 7
COCCNc1c(-c2ccc(C)cc2)c(=O)c1=O | 3 | -2 | 0 | -3
Cc1ncn(-c2ccc(Nc3nccc(-c4cc(N5CCOCC5)cc(S(C)(=O)=O)c4)n3)cc2)n1 | 0 | 41* | 0 | -1
COc1ccc(S(=O)(=O)N2c3cc(C)ccc3C(C)=CC2(C)C)cc1 | 1 | 63* | 0 | 6
SMILES | GPR151 ag | TEAD-YAP inh | FBW7 activator | MITF inh
COC(=O)c1ccc(C)c(NS(=O)(=O)c2ccc(Br)cc2)c1 | -1 | 45* | 0 | -12
CN(CCCN1c2ccccc2CCc2ccccc21)CC(=O)c1ccc(Cl)cc1 | -2 | -6 | 0 | 6
CCN1/C(=C/c2ccc3ccccc3[n+]2CC)Sc2ccc(C)cc21 | 0 | 79* | -1 | -9
Cc1cc(Nc2ccccc2)n(-c2ccc([N+](=O)[O-])cc2)n1 | 0 | -3 | 0 | 13
COc1ccc(Nc2ccnc3c(-c4cccc(CO)c4)cnn23)cn1 | -3 | 98* | 0 | 5
COc1ccc(Cl)cc1C(=O)On1c(-c2ccc(Br)cc2)nc2ccccc2c1=O | 0 | 7 | 3.2* | 7
CC(C)CCOC(=O)C[N+](C)(C)CCOC1CC2CCC1(C)C2(C)C (centres undefined) | 0 | 37* | 0 | -13
CCOc1cc2c(cc1OCC)C1C(C(=O)N(CC)CC)c3ccccc3C(=O)N1CC2 (centres undefined) | 0 | 32* | 0 | 12
CCOc1cc(C2C(C#N)=C(N)Oc3cc4c(cc32)OCO4)cc(Br)c1OC (centres undefined) | 1 | 57* | 0 | 5
O=C(NC(=S)NC1CCS(=O)(=O)C1)c1ccccc1Br (centres undefined) | -1 | 6 | 0 | -7
CC(C)c1ccc(N(CC(=O)N2CCN(c3ccc(F)cc3)CC2)S(C)(=O)=O)cc1 | 3 | 1 | 0 | 1
N[C@H](Cc1ccc(F)c(F)c1)c1nc2ccc(-c3cn[nH]c3)cc2c(=O)[nH]1 | 1 | 76* | -1 | 15
c1n[nH]c(-c2ccc3cnc(Nc4ccc(-n5cnc(N6CCOCC6)n5)cc4)nc3c2)n1 | 3 | 65* | 0 | 16
O=C(N/N=C/c1ccc(O)c(O)c1O)c1ccccn1 | -3 | -42 | -1 | 108*
O=C(Oc1cccnc1)c1ccc(Cl)c([N+](=O)[O-])c1 | 2 | 11 | 0 | -12
Cc1cc(C(=O)N/N=C/c2cc([N+](=O)[O-])ccc2O)n[nH]1 | 1 | 9 | -1 | 59*
NC(=O)c1c(Cl)nsc1Cl | -2 | 65* | 0 | 8
O=C(CSc1ncccn1)Nc1ccc(I)cc1 | 0 | -9 | 1 | 11
Cc1cc(Nc2nc3ccccc3[nH]c2=O)n(-c2ccc([N+](=O)[O-])cc2)n1 | 0 | 59* | 0 | 2
Cc1ccn2c(C(=O)c3cc4ccccc4o3)cnc2c1 | 0 | -81 | 0 | 7
CC(C)n1cnc2c(NC3CCN(Cc4ccccc4)CC3)nc(N3CCCC3CO)nc21 (centres undefined) | -1 | 36* | 0 | 10
CN(C1=C(Cl)C(=O)N(c2cccc(Cl)c2)C1=O)c1ccccc1 | 1 | 33* | 0 | 19
COc1ccc(-c2nc(NCCN3CCOCC3)c3ncn(CCN4CCCC4=O)c3n2)cn1 | 0 | 5 | 0 | 39
CC(O)(c1ccc(F)cc1)C(CN1CCOCC1)c1ccccc1 (centres undefined) | 0 | -5 | 0 | 15
COc1ccc(C2C(=O)c3ccccc3C2=O)cc1 | -1 | -4 | 0 | 7
SMILES | GPR151 ag | TEAD-YAP inh | FBW7 activator | MITF inh
Cc1cc(OCCN2CCCC2)ccc1[N+](=O)[O-] | 1 | -5 | 0 | 24
CCOc1cc(C2C(C#N)=C(N)Oc3c2ccc2ccccc32)ccc1O (centres undefined) | 0 | 12 | 0 | 17
Cc1ccccc1Nc1nc2nonc2nc1N/N=C/c1ccc(F)cc1 | 1 | 6 | 0 | 2
O=C1ON=C(c2ccccc2)/C1=C\c1ccccc1O | 1 | -6 | 0 | 68*
Cc1ccc(NS(=O)(=O)c2ccc(-n3cccn3)cc2)cc1C | 3 | 2 | 0 | 2
CCCCC(=O)N(CC)c1ccccc1C | 0 | 6 | 0 | 9
Nc1c(N2CCCC2)cc(O)c2c1C(=O)c1ccccc1C2=O | -2 | -55 | 0 | 77*
COc1ccccc1/C=C/CN1CCN(Cc2ccccc2)C(CCO)C1 (centres undefined) | 0 | -3 | 0 | -3
COc1cc(-c2c3cc(O)c(=O)cc-3oc3cc(O)c(O)cc23)cc(Cl)c1OC | 0 | -11 | 0 | 98*
CCc1nc2sc(C(c3cccc(OC)c3)N3CCC4(CC3)OCCO4)c(O)n2n1 (centres undefined) | -1 | 0 | 0 | -1
